Experimental data reported in PubChem BioAssay (NCI).
The panel holds about 83,000 compounds, 20% with a hit somewhere; the sample as a whole holds those more often.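 The endpoint reported here, percent growth, reads 100 for growth as untreated, 0 for no net growth and -100 for all cells dead.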 Activity calls are given as the source filed them. How the source made its calls: active means growth percent below 10; inactive means the rest.

tested on: HL-60(TB) leukemia; assay: NCI-60 one-dose screen, 48 h (100 = growth as untreated, 0 = no growth, -100 = all killed); details: 10 µM unless noted

| Structure (SMILES) | growth |
| --- | --- |
| COc1cc(-c2nn(-c3ccc(NC(=O)Nc4ccc(Cl)c(C(F)(F)F)c4)cc3)cc2-c2ccncc2)ccc1Cl | 1.53% (active) |
| COc1cccc(N=CNc2cccc(OC)c2)c1 | 96.7% (inactive) |
| COc1c(C(=O)/C=C/c2ccc(C)o2)c(O)cc2occc12 | 44.6% (inactive) |
| CCC(C)(c1ccc(O)c(C)c1)c1ccc(O)c(C)c1 | 128% (inactive) |
| Cc1ccc(C=C2C(=O)NC(=O)NC2=O)cc1 | 101% (inactive) |
| Cc1ccc(C2CC(c3cccs3)=NN2c2ccc(S(N)(=O)=O)cc2)s1 (stereo not given) | 88.4% (inactive) |
| CC(=O)NC1(C(=O)O)CCCC1 | 101% (inactive) |
| FC(F)(F)c1nc2c(NCc3ccc(-c4ccccc4)cc3)cccc2[nH]1 | 21.1% (inactive) |
| CC(=O)c1ccc(NCn2nc(-c3ccc(Cl)cc3)oc2=S)cc1 | 88.9% (inactive) |
| Clc1ccc(Nc2nnc(-c3ccc4c(c3)OCO4)o2)cc1 | 80.1% (inactive) |
| Cc1ccc(-c2ccc(/C=C(\C#N)c3nc(-c4ccco4)cs3)o2)cc1 | 101% (inactive) |
| CC(C)CC(=O)Nc1n[nH]c2c1CN(C(=O)C1CCN(C)CC1)C2(C)C | -26.2% (active) |
| Cc1cc(O)c(C(C)C)cc1N=O | 66.1% (inactive) |
| Cc1nc2cc(Nc3nc(NCCN)nc(Nc4ccc(F)cc4)n3)ccc2n1Cc1ccccc1 | -21.5% (active) |
| N#CCCCCCCCCCCC#N | 98.7% (inactive) |
| CCCCn1c(-c2ccc(C(=O)O/N=C(\N)c3ccc4ccccc4c3)cc2)nc(-c2ccccc2)c1-c1ccccc1 | 23.8% (inactive) |
| O=C(N/N=C/c1ccccc1SSc1ccccc1/C=N/NC(=O)c1ccccc1)c1ccccc1 | 3.4% (active) |
| C[n+]1cc2cc(C(N)=O)[nH]c3c(=N)c(Cl)c(N)c1c23 | 78.8% (inactive) |
| COc1ccc(C2CC(=O)c3c(O)cc(OC4OC(COC5OC(C)C(O)C(O)C5O)C(O)C(O)C4O)cc3O2)cc1O (stereo not given) | 131% (inactive) |
| OC(c1cc(-c2ccc(Cl)cc2)nc2c(Cl)cccc12)C1CCCCN1 (stereo not given) | -67% (active) |

| Structure (SMILES) | growth |
| --- | --- |
| O=C1c2ccccc2C(=O)c2c(N=Nc3sc(=O)[nH]c3S)cccc21 | 111% (inactive) |
| O=C(Nc1ccc2ncnc(Nc3cccc(C(F)(F)F)c3)c2c1)c1cccs1 | 47.9% (inactive) |
| COc1cc(/C=C/C(=O)c2ccc(NC(=O)CSc3nnc(-c4cc(OC)c(OC)c(OC)c4)n3-c3ccccc3)cc2)cc(OC)c1OC | 6.87% (active) |
| COc1cc(NC(C)CCCN)c2ncccc2c1Oc1ccc(Cl)cc1 (stereo not given) | 94.8% (inactive) |
| COc1cc(NC(C)CCCNC(=O)CCC(=O)NCCCNCCCCCCCCNCCCNC(=O)CCC(=O)NCCCC(C)Nc2cc(OC)cc3cccnc23)c2ncccc2c1 (stereo not given) | 56.5% (inactive) |
| Nc1nc(I)c2ncn(C3OC(CO)C(O)C3O)c2n1 (stereo not given) | 99.4% (inactive) |
| O=C(N/N=C/c1ccc([N+](=O)[O-])cc1)c1ccc2nc(-c3ccc(Cl)cc3)[nH]c2c1 | 6.58% (active) |
| CC[C@]12C=CCN3CC[C@@]4(c5ccc(OC)cc5N(C)[C@H]4[C@@](O)(C(=O)OC)[C@@H]1OC(=O)CCCN1CCOCC1)[C@@H]32 | 97.5% (inactive) |
| Cc1nn(-c2ccccc2)c(Cl)c1/C=C(/NC(=O)c1ccccc1)c1nc2ccccc2[nH]1 | 85.5% (inactive) |
| O=C(Nc1cccc(-n2cc(-c3ccncc3)c(-c3ccc(O)c(Cl)c3)n2)c1)c1ccc(Cl)c(Cl)c1 | 33.9% (inactive) |
| FC(F)(F)c1cccc(CNC2CCN(CCc3ccccc3)CC2)c1 | 46.2% (inactive) |
| CC(O)/C=C/C=C/C(O)CC/C=C/C(=O)NCC(C)(C)O (stereo not given) | 81.1% (inactive) |
| O=c1oc2ccc(F)cc2c(=O)n1-c1ccc(Cl)cc1F | -45.3% (active) |
| O=C1Nc2ccc(Br)cc2C12CC(c1ccccc1)=NN2 (stereo not given) | -4.96% (active) |
| COC(=O)/C=C1\SC(=Nc2cccc(Cl)c2)N(CCc2c[nH]c3ccccc23)C1=O | -37.1% (active) |
| CCOC(=O)/C=C1\S/C(=N\Nc2ccc([N+](=O)[O-])cc2[N+](=O)[O-])N(Cc2ccccc2)C1=O | 76.3% (inactive) |
| CN(C)c1ccc(C#Cc2c(F)cccc2Cl)cc1 | 79% (inactive) |
| C=CCS(C)(=O)=O | 104% (inactive) |
| Fc1cc(F)cc(C(c2c[nH]c3ccccc23)c2c[nH]c3ccccc23)c1 | 147% (inactive) |
| C=CCc1c(O)c(C(=O)/C=C/c2ccccc2)c(OC)c2ccoc12 | 36.3% (inactive) |
